Measurements: PubChem BioAssay AID2314 (National Center for Advancing Translational Sciences (NCATS), 2010)
“And” between values parts separate entries of the source, which are not always exact repeats. Identical values can stand only once. The whole screen tested about 300,000 compounds, of which about 37,000 (12%) were called active. No stated cut-off is given here; in the data, active means max response mostly above about 13% (no sharp cut-off); inactive means mostly below about 14%. The entries come from a sample that favours actives as a whole. More than one record can exist for a structure, and the calls need not agree.

test: Cycloheximide Counterscreen for Small Molecule Inhibitors of Shiga Toxin; settings: cell reporter, cycloheximide protein synthesis inhibition counterscreen; stronger effect = higher value; further: read at 38.3 µM for the half of the compounds with a filed dose; 0% is about no effect

Row | Compound | max response
1 | O=C1COc2ccc(C(=O)COC(=O)C3CC(O)CN3S(=O)(=O)c3ccc(Cl)cc3)cc2N1 (stereo not given) | -1.44% (inactive)
2 | CC(C)(C)NC(=O)CSc1nnc(NC(=O)CCc2ccccc2)s1 | -0.182% (inactive)
3 | Cn1c(SCc2nc3ccccc3s2)nnc1-c1ccc2c(c1)OCO2 | 39.5% (active)
4 | CCC(Oc1ccccc1C)C(=O)Nc1ccc(S(=O)(=O)Nc2cc(C)on2)cc1 (stereo not given) | -7.98% (inactive)
5 | CN(C)S(=O)(=O)c1cccc(NC(=O)COC(=O)C2(c3ccccc3F)CCCC2)c1 | -2.67% (inactive)
6 | Cc1cccc(NC(=O)C2CCCN(C(=O)Nc3ccc(F)cc3)C2)c1C (stereo not given) | -3.65% (inactive)
7 | COCC1CCN(C(=O)C2CCC(=O)N(Cc3cccc(C(F)(F)F)c3)C2)CC1 (stereo not given) | 29.7% (active)
8 | CN(C)/C=C/C(=O)c1ccccc1F | 5.51% (inactive)
9 | O=C(C1CCCN(S(=O)(=O)c2ccccc2)C1)N1CCN(c2ccc(F)cc2)CC1 (stereo not given) | 8% (inactive)
10 | CC1(C)Cc2cccc(OCC(=O)NCc3ccccc3)c2O1 | -11.4% (inactive)
11 | CC(C)C(O)C1CCN(Cc2nc(Cc3ccccc3Cl)no2)CC1 (stereo not given) | -3.2% (inactive)
12 | CC/C(=N\NC(=O)c1ccccc1Cl)c1ccc(Br)s1 | -0.594% (inactive)
13 | O=C(NCc1csc(-c2cccs2)n1)C1CC1 | 49.8% (active)
14 | CCN(CC)S(=O)(=O)c1ccc(N2CCCC2)c(NS(=O)(=O)c2cccs2)c1 | -6.15% (inactive)
15 | CCOc1ccc(NC(=O)CCCCCN2C(=O)[C@@H]3Cc4ccccc4CN3C2=O)cc1 | 6.74% (inactive)
16 | O=C(NCC1CC1)C1(C(F)(F)F)C/C(=C\CCO)CCCO1 (stereo not given) | -3.88% (inactive)
17 | COc1ccc(N2CCN(C(=O)Cn3cnc4sc(C)c(S(=O)(=O)N5CCOCC5)c4c3=O)CC2)cc1 | -2.13% (inactive)
18 | COc1ccccc1NC(=O)c1cc(N2C(=O)C3C4CCC(C4)C3C2=O)ccc1Cl (stereo not given) | 21.1% (inactive)
19 | CCn1c(SCC(=O)N/N=C/C=C/c2ccccc2[N+](=O)[O-])nnc1-c1ccccc1 | 8.3% (inactive)
20 | CC(C)[C@H](NC(=O)OCc1ccccc1)C(=O)OCc1ccccc1 | -4.84% (inactive)
21 | C=CCSc1nc2c(c(=O)[nH]c(=O)n2C)n1Cc1ccccc1 | -3.59% (inactive)
22 | O=C1C=C(c2ccc(Cl)cc2)C(=O)N1Nc1ccccc1 | -6.32% (inactive)
23 | CCOc1ccc(CC(=O)NC2CCN(Cc3ccccc3)CC2)cc1 | 4.32% (inactive)

Row | Compound | max response
24 | O=C(NCc1ccccc1)c1ccc(S(=O)(=O)Nc2cccc(C(F)(F)F)c2)cc1 | 2.15% (inactive)
25 | Cc1ccc(Cc2nc(-c3cccc(C)c3)no2)cc1 | 31.8% (active)
26 | CCOC(=O)C1CCCN(Cc2nc(N)nc(Nc3ccc(C)cc3)n2)C1 (stereo not given) | 0.836% (inactive)
27 | COc1ccc(C(=O)Nc2cccc(S(C)(=O)=O)c2)cc1 | -2.97% (inactive)
28 | CC(NC(=O)COC(=O)c1ccc2c(c1)OCO2)c1ccccc1 (stereo not given) | 7.94% (inactive)
29 | Cc1ccc2c(c1)N(CC(=O)NCCCN1CCCCC1)C(=O)c1cccnc1O2 | 1.05% (inactive)
30 | O=C1/C(=C\c2cccnc2)CN(Cc2ccccc2)C/C1=C\c1cccnc1 | 7.45% (inactive)
31 | CCN(CC)CCCNC(=O)c1cn(C)c2ccc(S(=O)(=O)N(C)C3CCCCC3)cc2c1=O | -5.84% (inactive)
32 | CCC(C(=O)OCC(=O)Nc1ccc(C(=O)Nc2ccc(OC)cc2)cc1)c1ccccc1 (stereo not given) | 11.5% (inactive)
33 | Cc1ccc(NC(=O)CN2CCc3ccccc3C2)cc1 | 16.3% (active)
34 | Cc1ccc(NC(=O)Nc2cc(-c3ccccc3)nn2C)cc1Cl | 1.12% (inactive)
35 | COc1ccc(C(C)NC(=S)NC2CCCCC2)cc1OC (stereo not given) | -2.46% (inactive)
36 | O=C(Nc1ccc(NC(=O)c2cccs2)cc1)c1ccc2ccccc2c1 | 21.9% (inactive)
37 | COc1cccc(/C=C(/CC(=O)Nc2ccc(N3CCOCC3)cc2)c2nc3ccccc3s2)c1 | 50.5% (active)
38 | COCCCNC(=O)c1ccc2c(c1)ncn2-c1ccccc1OC | 10.4% (inactive)
39 | CCO[C@H]1OC(C(=O)N2CCCCCCC2)=C[C@@H](c2ccc(C(F)(F)F)cc2)[C@@H]1CCCO | -3.3% (inactive)
40 | Cc1cccc(NC(=O)c2nc(S(=O)(=O)Cc3ccccc3)ncc2Cl)c1 | 29% (active)
41 | O=C(Nc1ccc2c(c1)CCC2)c1cccc(S(=O)(=O)Nc2ccccc2Cl)c1 | 8.91% (inactive)
42 | CCCCOc1ccc(C(=O)N/C(=C/C=C/c2ccccc2)C(=O)N2CCOCC2)cc1 | -4.3% (inactive)
43 | O=C(Oc1cccc(N2C(=O)C3C4c5ccccc5C(c5ccccc54)C3C2=O)c1)c1ccco1 (stereo not given) | -4.24% (inactive)
44 | CC1CCCCN1CCCNC(=O)Cn1ncc2c([nH]c3ccccc32)c1=O (stereo not given) | -1.43% (inactive)
45 | O=S(=O)(c1ccc2c(c1)OCCCO2)N1CCN(S(=O)(=O)c2c(F)cccc2F)CC1 | 3.98% (inactive)
46 | CCOC(=O)c1sc(NC(=O)CSc2nc3c(c(=O)n2-c2ccccc2)SCC3)c(C(=O)OCC)c1C | -2.16% (inactive)

Row | Compound | max response
47 | CCc1nn(CCCC(=O)NCc2ccc(C)cc2)c(=O)c2cc3occc3n12 | 9.5% (inactive)
48 | COC(=O)c1c(NC(=O)C2CC(C)=C(C)CC2C(=O)O)sc2c1CCCCC2 (stereo not given) | -1.42% (inactive)
49 | COc1ccc(S(=O)(=O)N2CCOC2CNC(=O)C(=O)NCc2ccc(F)cc2)cc1 (stereo not given) | -1.46% (inactive)
50 | O=C(CSc1ccsc1[N+](=O)[O-])N1CCCCC1 | 26.9% (inactive)
51 | Cc1ccc(-n2ncc3c2CCCC3NC(=O)c2cnccn2)cc1C (stereo not given) | 9.44% (inactive)
52 | Cn1c(=O)n(C)c2cc(S(=O)(=O)Nc3ccc(F)cc3)ccc21 | 1.27% (inactive)
53 | Cc1ncc(CC(=O)n2cc(C(=O)c3cc(Cl)ccc3O)cn2)s1 | 11.2% (inactive)
54 | Cc1ccc(-c2cn3cc(C)ccc3n2)cc1 | -15.5% (inactive)
55 | COc1ccc(-c2cc(C(=O)NCCCn3ccnc3)no2)cc1 | 19.9% (active)
56 | O=C(COC(=O)/C=C/c1nc2ccccc2s1)Nc1ccccc1Oc1ccccc1 | -1.69% (inactive)
57 | O=C(Nc1ccccc1Cl)O/N=C(/c1ccccc1)c1ccccn1 | -2.08% (inactive)
58 | CCCCCc1ccc(-c2ccc(OCC)cc2)nc1 | 15.6% (active)
59 | COCCN1CCn2c(nc3cc(NS(C)(=O)=O)ccc32)C1 | -4.53% (inactive)
60 | COc1ccccc1CSc1ncc(-c2ccc([N+](=O)[O-])cc2)[nH]1 | 29.2% (active)
61 | COc1ccc(N(CC(=O)NCc2ccc(F)cc2)C(=O)CCC(=O)Nc2nccs2)cc1 | 2.82% (inactive)
62 | COc1ccc(NC(=O)CSc2nc3ccccc3c(=O)n2C)cc1 | -4.03% (inactive)
63 | CCn1c(=O)c([N+](=O)[O-])c(NCc2ccc3c(c2)OCO3)c2ccccc21 | -2.03% (inactive)
64 | CCOC(=O)N1CCN(S(=O)(=O)c2ccc(-n3cnnn3)cc2)CC1 | -0.729% (inactive)
65 | COc1ccc(C2=NS(=O)(=O)N(C)C(C(=O)N3CCCCC3)=C2)cc1 | 0.248% (inactive)
66 | Cc1ccccc1N1CCN(CCCN2C(=O)C3CCCCN3C2=O)CC1 (stereo not given) | -0.589% (inactive)
67 | COc1ccc(CNC(=O)C(c2ccc(O)cc2)N(Cc2ccco2)C(=O)c2snc(C(N)=O)c2N)cc1 (stereo not given) | 2.14% (inactive)
68 | O=C(N/N=C/c1ccc(OC(=O)c2ccccc2Cl)cc1)c1ccc(O)cc1 | -3.06% (inactive)
69 | Cc1n[nH]c(C)c1S(=O)(=O)N1CCCC(C(=O)Nc2ccc(Br)cc2)C1 (stereo not given) | -4.38% (inactive)

Row | Compound | max response
70 | CCN(C(=O)c1cc([N+](=O)[O-])ccc1NCc1cccnc1)c1ccccc1 | -3.46% (inactive)
71 | COc1cccc(NC(=O)CCNS(=O)(=O)c2ccc3c(c2)oc(=O)n3C)c1 | 0.768% (inactive)
72 | CCN(C(=O)CSc1ncn[nH]1)c1cccc2ccccc12 | 4.43% (inactive)
73 | CC(=O)c1ccc(N2CCN(CC(O)c3ccccc3)CC2)cc1 (stereo not given) | 5.47% (inactive)
74 | O=C(Cn1cnc2c(cnn2-c2ccccc2)c1=O)NCc1ccccc1 | 20.7% (active)
75 | CS(=O)(=O)N(CC(=O)Nc1ccc(F)cc1)C1CCCCC1 | -2.39% (inactive)
76 | COCCCNC(=O)Cc1ccc(-n2c(C)nc3cccnc32)cc1 | -1.61% (inactive)
77 | COc1cccc2c(C)c(C(=O)O)[nH]c12 | 33.1% (active)
78 | CC(C)NC(=S)NN=C1CCCCCCCCCCC1 | 16.4% (inactive)
79 | CCOC(=O)c1sc(/N=C/Nc2nc(C)c(C(=O)OCC)s2)nc1C | 10.8% (inactive)
80 | CCC(C)(C)NC(=O)C(c1ccc(O)cc1)N(C(=O)Cn1nnc2ccccc21)c1ccc(NC(C)=O)cc1 (stereo not given) | -2.51% (inactive)
81 | O=C(Cn1c[n+](CC(=O)c2ccc([N+](=O)[O-])cc2)cn1)c1ccc([N+](=O)[O-])cc1 | 1.46% (inactive) and 22.2% (active)
82 | COCCCNC(=S)NC(=O)c1ccc([N+](=O)[O-])cc1 | 27.5% (active)
83 | COc1ccc(-c2c(C)cc3oc(=O)cc(-c4ccccc4)c3c2C)cc1C=O | 19.9% (inactive)
84 | COc1cc(/C=C(/NC(=O)c2ccccc2)C(=O)Nc2cccc(O)c2)c([N+](=O)[O-])cc1OC | -3.43% (inactive)
85 | CCCN(CC1COc2ccccc2O1)C(=S)Nc1ccc(C)cc1 (stereo not given) | -5.79% (inactive)
86 | Brc1ccccc1/C=N/Nc1nc2ccccc2o1 | 35.3% (active)
87 | C/C(=N/NC(=S)Nc1ccccc1)c1ccc2c(c1)OCO2 | 33.6% (active)
88 | Cc1ccc(S(=O)(=O)N2CCC(C(=O)NCC3CCCO3)CC2)cc1 (stereo not given) | -2.91% (inactive)
89 | CC(=O)Nc1cccc(-c2cnc3ccccc3n2)c1 | 34.8% (active)
90 | Cn1cc(CNC(=O)c2ccc(OC3CCN(Cc4ccccn4)CC3)cc2)cn1 | 9.98% (inactive)
